Results published in paper PMC12820563, “FoxP3 forms a head-to-head dimer in vivo and stabilizes its multimerization on adjacent microsatellites”.
The full ranking holds about 16,000 sequences; the median of “rpm ratio (pull-down/input)” is about 0.94, and the highest 2% start at about 1.7. For the sample, the highest values were picked, then their nearest neighbours and some sequences at random.

The sequences below were run against T1, MBP-FoxP1dN (Mus musculus, UniProt P58462 326-579) (assay: PD-seq (MBP pull-down with sequencing); 20 mM Tris-HCl pH 7.5, 100 mM NaCl, 1.5 mM MgCl2, 0.4 uM protein, 0.1 uM dsDNA library, 30 min, room temperature, amylose pull-down; high values mean tight binding). Conditions: protein: recombinant; tags: His6-MBP; chain copies: 2; dsDNA, one strand shown.
T1 sequence: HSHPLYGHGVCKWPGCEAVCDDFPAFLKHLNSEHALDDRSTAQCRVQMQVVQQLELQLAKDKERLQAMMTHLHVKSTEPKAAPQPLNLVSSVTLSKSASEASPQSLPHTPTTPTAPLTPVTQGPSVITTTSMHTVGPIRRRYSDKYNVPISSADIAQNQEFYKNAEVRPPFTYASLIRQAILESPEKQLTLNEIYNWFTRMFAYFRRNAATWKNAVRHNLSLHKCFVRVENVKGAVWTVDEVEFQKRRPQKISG
Procedure, shortened: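 Binding is given as reads-per-million enrichment, pull-down over input, with replicates pooled. The bait was an N-terminus-lacking mouse FoxP3 or FoxP1 fragment with a His6-MBP tag, expressed in E. coli and used at 0.4 µM with 0.1 µM Klenow-filled degenerate double-stranded DNA library for 30 min at room temperature in Tris pH 7.5 buffer with NaCl and MgCl2. Amylose resin pull-down with three washes was followed by proteinase K release, PCR barcoding and Illumina sequencing.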

| Sequence | binding signal |
| --- | --- |
| GATGATTGTTCTCCCAGCTGATGAATTTTCTGTTTCGAGTAAACAAATTTTCCTAATCTTTCTGTTCAAGCGCCATCTAC | 0.977 RPM ratio (pull-down/input) |
| GATGATTGTTCTCCCAGCTGATGAATTTTGTTTTTCGAGTAAACAAATTTTCCTAATCTTTCTGTTCAAGCGCCATCTAC | 2.75 RPM ratio (pull-down/input) |
| GATGATTGTTCTCCCAGCTGATGAATTTTTGAGATCGAGTAAACAAATTTTCCTAATCTTTCTGTTCAAGCGCCATCTAC | 0.928 RPM ratio (pull-down/input) |
| GATGATTGTTCTCCCAGCTGATGAATTATGTTTGTCGAGTAAACAAATTTTCCTAATCTTTCTGTTCAAGCGCCATCTAC | 2.67 RPM ratio (pull-down/input) |
| GATGATTGTTCTCCCAGCTGATGAATTTCCCACTTCGAGTAAACAAATTTTCCTAATCTTTCTGTTCAAGCGCCATCTAC | 0.889 RPM ratio (pull-down/input) |
| GATGATTGTTCTCCCAGCTGATGAATTCATCAGCTCGAGTAAACAAATTTTCCTAATCTTTCTGTTCAAGCGCCATCTAC | 0.818 RPM ratio (pull-down/input) |
| GATGATTGTTCTCCCAGCTGATGAATTACGTCGCTCGAGTAAACAAATTTTCCTAATCTTTCTGTTCAAGCGCCATCTAC | 1.02 RPM ratio (pull-down/input) |
| GATGATTGTTCTCCCAGCTGATGAATTTGACTTGTCGAGTAAACAAATTTTCCTAATCTTTCTGTTCAAGCGCCATCTAC | 0.82 RPM ratio (pull-down/input) |
| GATGATTGTTCTCCCAGCTGATGAATTGTTATTCTCGAGTAAACAAATTTTCCTAATCTTTCTGTTCAAGCGCCATCTAC | 2.03 RPM ratio (pull-down/input) |
| GATGATTGTTCTCCCAGCTGATGAATTGTCGTATTCGAGTAAACAAATTTTCCTAATCTTTCTGTTCAAGCGCCATCTAC | 1.14 RPM ratio (pull-down/input) |
| GATGATTGTTCTCCCAGCTGATGAATTGAGCGTGTCGAGTAAACAAATTTTCCTAATCTTTCTGTTCAAGCGCCATCTAC | 0.844 RPM ratio (pull-down/input) |
| GATGATTGTTCTCCCAGCTGATGAATTTTATTGATCGAGTAAACAAATTTTCCTAATCTTTCTGTTCAAGCGCCATCTAC | 2.45 RPM ratio (pull-down/input) |
| GATGATTGTTCTCCCAGCTGATGAATTTGTCTATTCGAGTAAACAAATTTTCCTAATCTTTCTGTTCAAGCGCCATCTAC | 1.28 RPM ratio (pull-down/input) |
| GATGATTGTTCTCCCAGCTGATGAATTGCATCCCTCGAGTAAACAAATTTTCCTAATCTTTCTGTTCAAGCGCCATCTAC | 1.46 RPM ratio (pull-down/input) |
| GATGATTGTTCTCCCAGCTGATGAATTTCCTATATCGAGTAAACAAATTTTCCTAATCTTTCTGTTCAAGCGCCATCTAC | 0.903 RPM ratio (pull-down/input) |
| GATGATTGTTCTCCCAGCTGATGAATTCACCCGGTCGAGTAAACAAATTTTCCTAATCTTTCTGTTCAAGCGCCATCTAC | 0.783 RPM ratio (pull-down/input) |
| GATGATTGTTCTCCCAGCTGATGAATTAATGCGCTCGAGTAAACAAATTTTCCTAATCTTTCTGTTCAAGCGCCATCTAC | 1.26 RPM ratio (pull-down/input) |
| GATGATTGTTCTCCCAGCTGATGAATTCGACATATCGAGTAAACAAATTTTCCTAATCTTTCTGTTCAAGCGCCATCTAC | 0.996 RPM ratio (pull-down/input) |
| GATGATTGTTCTCCCAGCTGATGAATTTGGTGTTTCGAGTAAACAAATTTTCCTAATCTTTCTGTTCAAGCGCCATCTAC | 1.12 RPM ratio (pull-down/input) |
| GATGATTGTTCTCCCAGCTGATGAATTTATTGCATCGAGTAAACAAATTTTCCTAATCTTTCTGTTCAAGCGCCATCTAC | 1.62 RPM ratio (pull-down/input) |
| GATGATTGTTCTCCCAGCTGATGAATTGCCTAGTTCGAGTAAACAAATTTTCCTAATCTTTCTGTTCAAGCGCCATCTAC | 0.959 RPM ratio (pull-down/input) |
| GATGATTGTTCTCCCAGCTGATGAATTTGGGATGTCGAGTAAACAAATTTTCCTAATCTTTCTGTTCAAGCGCCATCTAC | 0.922 RPM ratio (pull-down/input) |
| GATGATTGTTCTCCCAGCTGATGAATTGTTGATATCGAGTAAACAAATTTTCCTAATCTTTCTGTTCAAGCGCCATCTAC | 2.16 RPM ratio (pull-down/input) |
